Results from PubChem BioAssay (NCI).
This is part of a sample that, as a whole, favours compounds with a hit. Of some 83,000 tested, about 20% had one in any assay.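 Activity criterion: percent growth below 10, measured after cells in 96-well plates were exposed to a single compound concentration for 48 hours.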 A number with no mark means an inactive call. The source made the active and inactive calls.

Columns and labels:
Test in all cases: NCI-60 one-dose screen, 48 h (100 = growth as untreated, 0 = no growth, -100 = all killed)
Conditions in all cases: 10 µM unless noted
NCI-H23 lung = system: NCI-H23 lung
NCI-H226 lung = system: NCI-H226 lung
NCI-H322M lung = system: NCI-H322M lung
HOP-62 NSCLC = system: HOP-62 NSCLC
NCI-H460 lung = system: NCI-H460 lung
HOP-92 NSCLC = system: HOP-92 NSCLC
NCI-H522 lung = system: NCI-H522 lung
A549/ATCC NSCLC = system: A549/ATCC NSCLC
786-0 renal = system: 786-0 renal
COLO 205 colon = system: COLO 205 colon
DU-145 prostate = system: DU-145 prostate
K-562 leukemia = system: K-562 leukemia
MALME-3M melanoma = system: MALME-3M melanoma
MDA-MB-231 breast = system: MDA-MB-231 breast
RXF 393 renal = system: RXF 393 renal
SF-268 CNS = system: SF-268 CNS
SF-295 CNS = system: SF-295 CNS
SF-539 CNS = system: SF-539 CNS
UACC-257 melanoma = system: UACC-257 melanoma
M14 melanoma = system: M14 melanoma

Row | SMILES | growth (NCI-H23 lung) | growth (NCI-H226 lung) [%] | growth (NCI-H322M lung) [%] | growth (HOP-62 NSCLC) | growth (NCI-H460 lung) | growth (HOP-92 NSCLC) | growth (NCI-H522 lung) | growth (A549/ATCC NSCLC) | growth (786-0 renal) | growth (COLO 205 colon) | growth (DU-145 prostate) | growth (K-562 leukemia) | growth (MALME-3M melanoma) | growth (MDA-MB-231 breast) | growth (RXF 393 renal) | growth (SF-268 CNS) | growth (SF-295 CNS) | growth (SF-539 CNS) | growth (UACC-257 melanoma) | growth (M14 melanoma)
1 | COc1ccc(Cl)cc1NC(=O)c1cc2c(n1C)-c1nc(NC(=O)C(C)(C)C)sc1CC2 | 87.8% | 89.6 | 91.3 | 76.4% | 98.1% | 67.9% | 69% | 77.2% | 94.7% | 97.7% | 98.6% | 92.2% | 106% | 91.9% | 97.5% | 95.5% | 87.8% | 98.9% | 90.9% | 88.2%
2 | CN(C)c1ccc(/C=c2\s/c(=C\C(=O)C(C)(C)C)[nH]c2=O)cc1 | 98% | 101 | 86.7 | 101% | 104% | 94.5% | 78.1% | 79.7% | 93.2% | 97.7% | 93.1% | 111% | 93.6% | 118% | 122% | 93.5% | 94.9% | 96.6% | 96.1% | 101%
3 | C=CCn1c(SCC(=O)Nc2ccc(/C(C)=N\O)cc2)nnc1-c1cc(-c2ccc(OC)cc2)nc2ccccc12 | 33.7% | 41.2 | 31.9 | 38.5% | 27.8% | 45.9% | 18.7% | 20.1% | 32.8% | 19.2% | 60.6% | 19.1% | 66.4% | 33.7% | 42.2% | 51.5% | 19.8% | 20.2% | 44.1% | 36.3%
4 | CNCCCOc1c(Br)cc(CCNC(=O)/C(Cc2cc(Br)c(OC)c(Br)c2)=N/O)cc1Br | -20.9% (active) | 75.1 | 21 | -7.84% (active) | -44.7% (active) | -6.24% (active) | -64% (active) | -16.7% (active) | -80.8% (active) | -72% (active) | -5.03% (active) | -51.2% (active) | -78% (active) | -69.8% (active) | -5.85% (active) | 4.43% (active) | -65.5% (active) | -73.9% (active) | -45.3% (active) | -76.7% (active)
5 | Cc1ncc(CO)c(C(=O)O)c1O | 98.6% | 102 | 80.9 | 104% | 105% | 106% | 79.8% | 110% | 97.5% | 112% | 102% | 93% | 95.9% | 103% | 106% | 94.4% | 100% | 96.6% | 107% | 93.7%
6 | O=C(NCCNc1nccc(-c2c(-c3cccc(O)c3)nc3sccn23)n1)c1ccccc1 | 82.6% | 54.5 | 101 | 119% | 42.4% | 58.6% | 72.7% | 56.3% | 66.5% | 48.5% | 90.4% | 62.7% | 9.31% (active) | 80% | 62.6% | 80.7% | 67.4% | 73.2% | 11.3% | 15.3%
7 | O=c1c2ccccc2sc2c(NCCN3CCOCC3)nc3ccccc3c12 | 68% | 59.2 | 104 | 52% | 27.3% | 24.8% | 63.1% | 43.1% | 48.5% | 21.9% | 56% | -11.7% (active) | 52.2% | 28.9% | 11.8% | 66.9% | -7.24% (active) | 47.3% | 79.8% | 5.59% (active)
8 | Cc1c(Cl)ccc2c(C(=O)Cl)cc(-c3ccccc3)nc12 | 98.8% | 90.8 | 103 | 85.4% | 98.2% | 93.5% | 95.1% | 92.9% | 97.1% | 111% | 101% | 97.1% | 104% | 97% | 110% | 102% | 94.7% | 100% | 87.9% | 98.1%
9 | CCc1cccc(-c2ccccc2)c1 | 107% | 109 | 107 | 101% | 108% | 92.9% | 106% | 104% | 98.8% | 105% | 110% | 109% | 114% | 114% | 130% | 108% | 107% | 97.6% | 99.1% | 92.6%
10 | ClC1c2ccccc2CCc2ccccc21 | 89.2% | 96.7 | 94.1 | 90% | 114% | 82.7% | 76.6% | 93.4% | 93.5% | 96.5% | 120% | 109% | 90.6% | 104% | 111% | 99.3% | 106% | 95% | 88.8% | 99.2%
11 | Cc1cc(-c2ccccc2)nc2ccccc12 | 90.4% | 90.2 | 103 | 79.8% | 103% | 95.7% | 90.5% | 90.2% | 109% | 96.5% | 112% | 91.8% | 99.4% | 94.3% | 94.6% | 94.7% | 97.6% | 98.2% | 99.9% | 96.6%
12 | O=C(N/N=C1\SCC(=O)N1c1ccccc1)c1cc(-c2cc3ccccc3o2)nn1-c1ccccc1 | 44.8% | 118 | 102 | 101% | 121% | 50.9% | 106% | 110% | 102% | 132% | 109% | 90.6% | 94% | 91.9% | 101% | 103% | 104% | 104% | 107% | 110%
